# Assay results published in PubChem BioAssay (Tox21).
# Unmarked numbers belong to inactive results. Records with an inconclusive call do not appear. Where a call stands in place of a potency, no number is given. The source made the active and inactive calls. Unless noted, calls come from the whole dose curve; as a rule, active = well fitted curve in the direction sought with a large enough effect in the repeat runs; inconclusive = weak or mixed curves; inactive = no such curve, though single readings can be large; an effect the other way counts as inactive or inconclusive.
# Key:
# [1] = qHTS assay to identify small molecule agonists of the estrogen receptor alpha (ER-alpha) signaling pathway in the presence of an antagonist - cell viability counter screen (AID 1259386);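 note: cells exposed to compounds for 22 h at 37 °C before the viability read; nearly all actives have a fitted effect of over 30% in size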; note: potency is the fitted concentration of half-maximal effect; for activity change, negative = cytotoxicity: series mostly up to about 92 µM
# Outline: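 Cell viability in VM7Luc4E2 cells (endogenous full-length ER-alpha) measured by CellTiter-Fluor fluorescence in the same wells as the luciferase screen. Cells pre-cultured 5 days in charcoal-stripped serum, then treated 22 h with compounds at 15 concentrations plus 10.0nM ICI-182,780.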
# [2] = molecular target: Progesterone receptor (Homo sapiens) (UniProt P06401); experiment: qHTS assay to identify small molecule antagonists of the progesterone receptor (PR) signaling pathway (AID 1346795; active = well fitted inhibition curve with a large enough effect in the signal ratio in the repeat runs, not every such curve was filed as active; the % refers to the signal ratio)
# Outline: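 Antagonist mode: compounds tested against 1 nM (final) promegestone stimulation in HEK293T cells expressing PR-UAS-bla reporter, 16 hr at 37C, 5% CO2; beta-lactamase activity detected via B/G FRET substrate after 2 hr at room temperature.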
# [3] = qHTS assay to identify small molecule agonists of the progesterone receptor (PR) signaling pathway - cell viability counter screen (AID 1346799; calls by dose curve; note: nearly all actives have a fitted effect of over 45% in size; note: potency is the fitted concentration of half-maximal effect)
# Outline: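 Cells (PR-UAS-bla HEK293T) are plated at 3,000/well in 2% charcoal-stripped FBS medium, rested 6 hr, dosed and incubated 16 hr at 37C. CellTiter-Glo is then added and luminescence measured after 30 min at room temperature.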
# [4] = qHTS assay to identify small molecule antagonists of the TGF-beta/Smad signaling pathway - cell viability counter screen (AID 1346824); note: nearly all actives have a fitted effect of over 50% in size
# Outline: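 SBE-bla HEK 293T cells, incubated overnight, then compound plus 0.25 ng/mL TGF-beta1 (stock added) for 5 hr at 37 C. Viability was read in the same wells by CellTiter-Glo luminescence after 30 min at room temperature.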
# [5] = qHTS assay to identify small molecule agonists of the TGF-beta/Smad signaling pathway - cell viability counter screen (AID 1346829); note: top concentration of the series differs between compounds; nearly all actives have a fitted effect of over 45% in size
# Outline: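 Luminescence from CellTiter-Glo, read after a 30 min room-temperature incubation, gives cell viability of SBE-bla HEK 293T cells treated 5 hr with compounds at 37 C.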
# [6] = qHTS assay to identify small molecule agonists of the TGF-beta/Smad signaling pathway (AID 1346859; active = well fitted activation curve with a large enough effect in the signal ratio in the repeat runs, not every such curve was filed as active; the % refers to the signal ratio; note: series mostly up to about 77 µM)
# Outline: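 Reporter line: HEK 293T with stably integrated SBE-controlled beta-lactamase. Compound exposure lasts 5 hr at 37 C and 5% CO2; substrate loading follows for 2 hr at room temperature, with emission read at 460 and 530 nm.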
# [7] = molecular target: Thyrotropin-releasing hormone receptor (Homo sapiens) (UniProt P34981); experiment: qHTS assay to identify small molecule antagonists of the thyrotropin-releasing hormone receptor (TRHR) signaling pathway (AID 1346877; active = well fitted inhibition curve with a large enough effect in the repeat runs, not every such curve was filed as active; note: series mostly up to about 51 µM)
# Outline: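 TRHR-expressing HEK293 cells loaded with calcium dye for 2 h at 37 C; compounds pre-incubated 5 min at room temperature before TRH challenge at 1 nM final. Intracellular calcium fluorescence read kinetically for 3 min; 15 concentrations in triplicate.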
# [8] = molecular target: Thyrotropin-releasing hormone receptor (Homo sapiens) (UniProt P34981); experiment: qHTS assay to identify small molecule agonists of the thyrotropin-releasing hormone receptor (TRHR) signaling pathway (AID 1346891; calls by dose curve; note: potency is the fitted concentration of half-maximal effect; for activation: series mostly up to about 58 µM)
# Outline: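 Cells: TRHR-Hek293, seeded and incubated 18 h. Dye loading: 2 h at 37 °C. Compound added from DMSO stock by pin tool. Read-out: kinetic calcium fluorescence over 3 min.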
# [9] = qHTS assay to identify small molecule antagonists of the progesterone receptor (PR) signaling pathway - cell viability counter screen (AID 1346798); note: series mostly up to about 92 µM; nearly all actives have a fitted effect of over 50% in size
# Outline: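 Counter screen for cytotoxicity: viability of PR-UAS-bla HEK293T cells was measured with CellTiter-Glo luminescence following 16 hr compound exposure in the presence of R5020.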
# [10] = molecular target: Progesterone receptor (Homo sapiens) (UniProt P06401); experiment: qHTS assay to identify small molecule agonists of the progesterone receptor (PR) signaling pathway (AID 1346784; calls by dose curve; note: nearly all actives have a fitted effect of over 30% in size)
# Outline: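 Cells (PR-UAS-bla HEK 293T, GripTite) were plated in assay medium containing 2% charcoal-stripped FBS and incubated 6 hr. Test compounds in DMSO were added for 16 hr at 37C. FRET substrate was then loaded for 2 hr at room temperature before fluorescence reading.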
# Thyrotropin-releasing hormone receptor (Homo sapiens), sequence (P34981 whole entry, looked up): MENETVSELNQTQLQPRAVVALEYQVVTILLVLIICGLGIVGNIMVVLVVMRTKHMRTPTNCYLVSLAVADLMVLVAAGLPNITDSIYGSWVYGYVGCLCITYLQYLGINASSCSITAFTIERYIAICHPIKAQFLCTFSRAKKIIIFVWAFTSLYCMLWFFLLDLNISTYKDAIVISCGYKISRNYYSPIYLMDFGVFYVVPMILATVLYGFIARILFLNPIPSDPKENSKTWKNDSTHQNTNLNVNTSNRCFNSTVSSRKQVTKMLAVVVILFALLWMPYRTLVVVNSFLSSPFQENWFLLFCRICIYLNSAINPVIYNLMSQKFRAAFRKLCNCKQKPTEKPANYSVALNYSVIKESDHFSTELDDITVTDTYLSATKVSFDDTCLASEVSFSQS
# Progesterone receptor (Homo sapiens), sequence (P06401 whole entry, looked up): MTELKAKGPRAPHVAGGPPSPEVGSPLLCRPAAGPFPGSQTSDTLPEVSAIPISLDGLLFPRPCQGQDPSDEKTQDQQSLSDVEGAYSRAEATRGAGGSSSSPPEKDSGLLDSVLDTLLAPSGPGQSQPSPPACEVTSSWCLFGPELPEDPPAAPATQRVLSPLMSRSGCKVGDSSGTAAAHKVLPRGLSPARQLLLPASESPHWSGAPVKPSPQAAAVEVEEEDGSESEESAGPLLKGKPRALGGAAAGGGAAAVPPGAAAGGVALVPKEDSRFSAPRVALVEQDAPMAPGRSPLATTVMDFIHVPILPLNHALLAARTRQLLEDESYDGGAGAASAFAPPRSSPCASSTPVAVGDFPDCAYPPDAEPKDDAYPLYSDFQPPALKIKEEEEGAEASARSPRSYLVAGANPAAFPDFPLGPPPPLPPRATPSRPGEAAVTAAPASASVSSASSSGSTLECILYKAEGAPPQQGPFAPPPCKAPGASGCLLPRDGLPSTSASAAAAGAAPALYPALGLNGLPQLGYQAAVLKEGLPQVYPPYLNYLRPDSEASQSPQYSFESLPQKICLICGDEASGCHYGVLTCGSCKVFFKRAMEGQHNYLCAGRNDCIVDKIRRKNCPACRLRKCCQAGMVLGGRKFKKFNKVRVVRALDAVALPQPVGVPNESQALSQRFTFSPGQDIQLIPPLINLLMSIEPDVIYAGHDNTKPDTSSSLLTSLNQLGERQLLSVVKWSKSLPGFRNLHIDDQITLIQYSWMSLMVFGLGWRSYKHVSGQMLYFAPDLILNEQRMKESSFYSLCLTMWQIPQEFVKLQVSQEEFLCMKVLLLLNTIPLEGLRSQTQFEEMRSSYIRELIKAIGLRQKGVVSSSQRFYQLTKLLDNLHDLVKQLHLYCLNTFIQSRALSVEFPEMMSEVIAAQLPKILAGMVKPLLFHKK
structure (smiles),measurement,setting,value
CCCCOC(=O)CCC(C)=O,Potency,[1],inactive
same,Potency,[2],inactive
same,Potency,[3],inactive
same,outcome,[4],inactive
same,outcome,[5],inactive
same,outcome,[6],inactive
same,outcome,[7],inactive
same,Potency,[8],inactive
CC(=O)N1C[C@H](O)C[C@H]1C(=O)O,Potency,[1],inactive
same,Potency,[9],inactive
same,Potency,[3],inactive
same,outcome,[4],inactive
same,outcome,[5],inactive
same,outcome,[6],inactive
same,outcome,[7],inactive
same,Potency,[8],inactive
CC(C)(C)OC(=O)c1cccc(N)c1,Potency,[1],inactive
same,Potency,[9],inactive
same,Potency,[3],inactive
same,outcome,[4],inactive
same,outcome,[5],inactive
same,outcome,[6],inactive
same,outcome,[7],inactive
same,Potency,[8],inactive
NC(=O)NC1N=C([O][Al])NC1=O (configuration not stated),Potency,[1],inactive
same,Potency,[2],inactive
same,Potency,[3],inactive
same,outcome,[4],inactive
same,outcome,[7],inactive
same,Potency,[8],inactive
Nc1ccn([C@@H]2O[C@H](CO)[C@@H](O)C2(F)F)c(=O)n1,Potency,[1],inactive
same,Potency,[2],inactive
same,Potency,[9],inactive
same,outcome,[4],inactive
same,outcome,[5],inactive
same,outcome,[6],inactive
CC(C)(N)C#N,Potency,[10],inactive
same,Potency,[2],inactive
same,Potency,[9],inactive
same,Potency,[3],inactive
same,outcome,[4],inactive
same,outcome,[5],inactive
same,outcome,[6],inactive
same,outcome,[7],inactive
same,Potency,[8],inactive
Nc1ccn([C@@H]2O[C@H](CO)[C@@H](O)[C@@H]2O)c(=O)n1,Potency,[1],inactive
same,Potency,[2],inactive
same,Potency,[3],inactive
same,outcome,[4],inactive
same,outcome,[5],inactive
same,outcome,[6],inactive
same,outcome,[7],inactive
same,Potency,[8],inactive
CCCCCCCCCCCCCCC(=O)O,Potency,[1],inactive
same,Potency,[9],inactive
same,Potency,[3],inactive
same,outcome,[5],inactive
same,outcome,[6],inactive
same,outcome,[7],inactive
same,Potency,[8],inactive
Cc1ncc([C@@H](CCCCCCc2ccc3c(n2)NCCC3)CC(=O)O)cn1,Potency,[10],inactive
same,Potency,[9],inactive
same,outcome,[4],inactive
same,outcome,[5],inactive
same,outcome,[7],inactive
same,Potency,[8],inactive
COc1ccc2cc1Oc1cc3c(cc1OC)CC[N+](C)(C)[C@H]3Cc1ccc(cc1)Oc1c(OC)c(OC)cc3c1[C@@H](C2)[N+](C)(C)CC3,Potency,[1],inactive
same,Potency,[2],inactive
same,Potency,[3],inactive
same,outcome,[4],inactive
same,outcome,[5],inactive
same,outcome,[6],inactive
same,outcome,[7],inactive
same,Potency,[8],inactive
Cc1ccc(-c2ncc(Cl)cc2-c2ccc(S(C)(=O)=O)cc2)cn1,Potency,[1],inactive
same,Potency,[2],inactive
same,Potency,[9],inactive
same,outcome,[4],inactive
same,outcome,[5],inactive
same,outcome,[6],inactive
same,outcome,[7],inactive
same,Potency,[8],inactive
CC1=NN(c2cc(S(=O)(=O)O)ccc2Cl)C(=O)C1N=Nc1ccccc1 (configuration not stated),Potency,[1],27.3 µM (active)
same,Potency,[2],inactive
same,Potency,[3],inactive
same,outcome,[4],inactive
same,outcome,[5],inactive
same,outcome,[7],inactive
same,Potency,[8],inactive
C[N+](C)(CCOc1ccccc1)Cc1cccs1,Potency,[1],inactive
same,Potency,[3],inactive
same,outcome,[4],inactive
same,outcome,[5],inactive
same,outcome,[7],inactive
same,Potency,[8],inactive
Cc1ccc(C(=O)Nc2ccc(S(=O)(=O)O)c3cc(S(=O)(=O)O)cc(S(=O)(=O)O)c23)cc1NC(=O)c1cccc(NC(=O)Nc2cccc(C(=O)Nc3cc(C(=O)Nc4ccc(S(=O)(=O)O)c5cc(S(=O)(=O)O)cc(S(=O)(=O)O)c45)ccc3C)c2)c1,Potency,[1],inactive
same,Potency,[2],inactive
same,Potency,[9],inactive
same,outcome,[4],inactive
same,outcome,[5],inactive
same,outcome,[7],inactive
same,Potency,[8],inactive
C=C(C)C(=O)OCC1CCCO1 (configuration not stated),Potency,[1],inactive
same,Potency,[2],inactive
same,Potency,[3],inactive
same,outcome,[4],inactive
same,outcome,[5],inactive
same,outcome,[6],inactive
same,outcome,[7],inactive
same,Potency,[8],inactive
CCOC(=O)c1cnc2c(cnn2CC)c1NN=C(C)C,Potency,[1],inactive
same,Potency,[2],inactive
same,Potency,[9],inactive
same,outcome,[4],inactive
same,outcome,[5],inactive
same,outcome,[6],inactive
same,outcome,[7],inactive
same,Potency,[8],inactive
CCOC(=O)C(=O)CCCCCCl,Potency,[1],inactive
same,Potency,[2],inactive
same,Potency,[9],inactive
same,outcome,[4],inactive
same,outcome,[5],inactive
same,outcome,[6],inactive
same,outcome,[7],inactive
same,Potency,[8],inactive
O=C1c2ccccc2C(=O)c2cc(O)ccc21,Potency,[1],27.3 µM (active)
same,Potency,[2],inactive
same,outcome,[4],inactive
same,outcome,[5],inactive
same,outcome,[6],inactive
C=C(C)C(=O)OCCOCCOCCOCCOC(=O)C(=C)C,Potency,[1],inactive
same,outcome,[4],inactive
same,outcome,[5],inactive
same,outcome,[6],inactive
same,outcome,[7],inactive
same,Potency,[8],inactive
COc1cc(C)nc(-n2nc(C)cc2OC)n1,Potency,[1],inactive
same,Potency,[3],8.41 µM (active)
same,outcome,[4],inactive
same,outcome,[5],inactive
Nc1ccn([C@@H]2O[C@H](CO)[C@@H](O)C2O)c(=O)n1 (some centres not stated),Potency,[1],inactive
same,Potency,[2],inactive
same,Potency,[3],inactive
same,outcome,[4],inactive
same,outcome,[5],inactive
same,outcome,[6],inactive
same,outcome,[7],inactive
same,Potency,[8],inactive
CCOC(=O)CCC(=O)OCC,Potency,[1],inactive
same,Potency,[9],inactive
same,Potency,[3],inactive
same,outcome,[4],inactive
same,outcome,[5],inactive
same,outcome,[7],inactive
same,Potency,[8],inactive
C[N+]1(CC2COC(c3ccccc3)(c3ccccc3)O2)CCCCC1 (configuration not stated),"activity change, negative = cytotoxicity",[1],7.11% [at 19 µM]
same,"activity change, negative = inhibition",[2],3.69% [at 18.9 µM]
same,"activity change, negative = cytotoxicity",[3],-1.98% [at 19 µM]
same,"viability change, negative = cytotoxic",[4],7.39% [at 15.8 µM]
same,"activity change, negative = cytotoxicity",[5],-19% [at 15.8 µM]
same,activation,[6],1.32% [at 15.8 µM]
same,"activity, negative = inhibition",[7],1.31% [at 10.5 µM]
same,activation,[8],10.8% [at 11.8 µM]
COCCOC[C@H](CC1(C(=O)NC2CCC(C(=O)O)CC2)CCCC1)C(=O)Oc1ccc2c(c1)CCC2 (some centres not stated),Potency,[2],inactive
same,Potency,[9],inactive
same,Potency,[3],inactive
same,outcome,[4],inactive
same,outcome,[5],inactive
same,outcome,[6],inactive
same,Potency,[8],11 µM (active)
CC(=O)OCC(=O)[C@@]1(O)[C@H](C)C[C@H]2[C@@H]3CCC4=CC(=O)C=C[C@]4(C)[C@@]3(F)[C@@H](O)C[C@@]21C,Potency,[1],inactive
same,outcome,[4],inactive
same,outcome,[5],inactive
same,outcome,[7],inactive
same,Potency,[8],inactive
NO,Potency,[1],inactive
same,outcome,[4],inactive
same,outcome,[5],inactive
same,outcome,[6],inactive
CCN(C=O)CC,Potency,[1],inactive
same,outcome,[4],inactive
same,outcome,[5],inactive
same,outcome,[7],inactive
same,Potency,[8],inactive
CC1=C(C/C=C(\C)CCC[C@H](C)CCC[C@H](C)CCCC(C)C)C(=O)c2ccccc2C1=O,Potency,[1],inactive
same,Potency,[2],inactive
same,Potency,[3],inactive
same,outcome,[4],inactive
same,outcome,[5],inactive
same,outcome,[6],inactive
Cc1cc(C)c(N=Nc2c(O)c(S(=O)(=O)O)cc3cc(S(=O)(=O)O)ccc23)cc1C,"activity change, negative = inhibition",[2],2.15% [at 8.39 µM]
same,"activity change, negative = cytotoxicity",[9],1.98% [at 8.39 µM]
same,"activity change, negative = cytotoxicity",[3],0% [at 8.39 µM]
same,"viability change, negative = cytotoxic",[4],-0.1% [at 6.97 µM]
same,"activity change, negative = cytotoxicity",[5],-4.86% [at 6.97 µM]
same,activation,[6],0.0984% [at 6.97 µM]
